Source: PubChem BioAssay (NCATS)
Records with an inconclusive call do not appear. A call without a number means that no potency is given here. Values without a mark were called inactive. Activity calls are given as the source filed them. Calls follow the shape of the dose curve; as a rule, active = well fitted inhibition curve with a large enough effect; inconclusive = small, poorly fitted or top-dose-only effect; inactive = flat fitted curve, though single readings scatter. *1 amine or outer side, *2 acyl side, *3 side chain or, on linkers, in order; H or OH if unused. Where a SMILES comes first, the peptide text is derived from it. Bridges are numbered along the chain shown (N, C = ends). [ ]: non-standard residue; d: D form. The star is where a group is joined. X11 = NC1=N[C@@H](O)C[C@H]([C@H](N[*:1])C(=O)[*:2])N1; ΔAla(Z-3-ureido) = NC(=O)N/C=C(\N)C(=O)O; β3hOrn = NCCC[C@H](N)CC(=O)*; Dap = NC[C@H](N)C(=O)O

What was measured:
[1] = target: Glutathione peroxidase 1 (Homo sapiens) (UniProt P07203); assay: Primary qHTS Assay for Inhibitors of Recombinant Selenoprotein Glutathione Peroxidase 1 (GPX1) (AID 1845191)
Summary of the method: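 NADPH consumption tracked by fluorescence at 340/450 nm between t=0 and t=15 min, room temperature. Final mix: 10 nM GPX1, 100 nM glutathione reductase, 1 mM GSH, 0.5 mM NADPH, 0.5 mM cumene hydroperoxide, 0.01% BSA; 30 min compound–enzyme preincubation.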

[2] = target: Phospholipid hydroperoxide glutathione peroxidase GPX4 (Homo sapiens) (UniProt P36969); assay: Primary qHTS Assay for Inhibitors of Recombinant Selenoprotein Glutathione Peroxidase 4 (GPX4) (AID 1845192); also: potency is read from the fitted curve at half-maximal effect
Summary of the method: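 NADPH consumption followed by fluorescence at 340/450 nm, t=0 and after 15 min at room temperature. Reaction started with cumene hydroperoxide (0.5 mM final) after 30 min compound–GPX4 preincubation; final 200 nM GPX4, 100 nM GR, 1 mM GSH, 0.5 mM NADPH.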
Also: nearly all actives have a fitted effect of over 65% in size.

Chain of Phospholipid hydroperoxide glutathione peroxidase GPX4 (Homo sapiens) (P36969 whole entry, looked up): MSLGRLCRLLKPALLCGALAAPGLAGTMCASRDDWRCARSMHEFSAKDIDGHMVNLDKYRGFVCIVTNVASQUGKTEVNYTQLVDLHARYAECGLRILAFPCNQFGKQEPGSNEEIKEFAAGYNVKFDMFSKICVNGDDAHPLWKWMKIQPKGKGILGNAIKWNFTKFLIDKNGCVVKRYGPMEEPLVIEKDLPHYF
Chain of Glutathione peroxidase 1 (Homo sapiens) (P07203 whole entry, looked up): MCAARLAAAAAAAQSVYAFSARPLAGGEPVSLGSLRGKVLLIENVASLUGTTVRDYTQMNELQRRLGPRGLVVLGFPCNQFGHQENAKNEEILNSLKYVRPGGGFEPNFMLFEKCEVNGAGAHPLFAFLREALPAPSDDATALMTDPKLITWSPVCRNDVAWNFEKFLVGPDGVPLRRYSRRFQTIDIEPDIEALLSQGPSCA

Structure (SMILES): COc1cc2c(c(OC)c1OC)-c1c(cc3c(c1OC)OCO3)C[C@H](C)[C@@](C)(O)C2
- Potency [1]: inactive
- Potency [2]: inactive

Structure (SMILES): Cc1cc(C#N)cc(C)c1Oc1nc(Nc2ccc(C#N)cc2)nc(N)c1Br
- Potency [1]: inactive
- Potency [2]: inactive

Structure (SMILES): CC1CC2C3CCC4=CC(=O)C=CC4(C)C3(F)C(O)CC2(C)C1(O)C(=O)COC(=O)c1cccc(S(=O)(=O)O)c1 (centres undefined)
- Potency [1]: inactive
- Potency [2]: 20 µM (active)

Structure (SMILES): NCCC[C@H](N)CC(=O)N[C@H]1CNC(=O)[C@H]([C@H]2C[C@H](O)N=C(N)N2)NC(=O)/C(=C/NC(N)=O)NC(=O)[C@H](CO)NC(=O)[C@H](CO)NC1=O (β3hOrn-[Dap]SS[ΔAla(Z-3-ureido)][X11]; lactam 1-C)
- Potency [1]: inactive
- Potency [2]: inactive

Structure (SMILES): CSCC[C@H](N)C(=O)O
- Potency [1]: inactive
- Potency [2]: inactive

Structure (SMILES): OC[C@H]1O[C@H](O[C@H]2[C@H](O)[C@@H](O)[C@H](O)O[C@@H]2CO)[C@H](O)[C@@H](O)[C@@H]1O
- Potency [1]: inactive
- Potency [2]: inactive

Structure (SMILES): CCC(=O)Oc1ccc2c(c1)CC[C@@H]1[C@H]2CC[C@]2(C)[C@@H](OC(=O)CC)CC[C@@H]12
- Potency [1]: inactive
- Potency [2]: inactive

Structure (SMILES): C[N+](C)(C)C1CCC(CC2CCC([N+](C)(C)C)CC2)CC1 (centres undefined)
- Potency [1]: inactive
- Potency [2]: inactive

Structure (SMILES): CCN1CCC(=C2c3ccccc3CCc3ccccc32)C1C (centres undefined)
- Potency [1]: inactive
- Potency [2]: inactive

Structure (SMILES): O=P(O)(O)OC1C(OP(=O)(O)O)C(OP(=O)(O)O)C(OP(=O)(O)O)C(OP(=O)(O)O)C1OP(=O)(O)O (centres undefined)
- Potency [1]: inactive
- Potency [2]: inactive

Structure (SMILES): CCCCCCCCCCCCCCCC(=O)OC1C(SC)OC(C(NC(=O)C2CC(CCC)CN2C)C(C)Cl)C(O)C1O (centres undefined)
- Potency [1]: inactive
- Potency [2]: inactive

Structure (SMILES): OC[C@H]1O[C@H](O)[C@H](O)[C@@H](O)[C@@H]1O
- Potency [1]: inactive
- Potency [2]: inactive

Structure (SMILES): C[C@H](CCC(=O)O)[C@H]1CC[C@H]2[C@@H]3CC[C@@H]4C[C@H](O)CC[C@]4(C)[C@@H]3C[C@H](O)[C@]12C
- Potency [1]: inactive
- Potency [2]: inactive

Structure (SMILES): CC(=O)c1cc2cccc(OCC(O)CNC(C)C)c2o1 (centres undefined)
- Potency [1]: inactive
- Potency [2]: inactive

Structure (SMILES): CCC(CN)CC(C)CNCC(O)CNCC(CC)CC(CC)CN (centres undefined)
- Potency [1]: inactive
- Potency [2]: inactive

Structure (SMILES): CCCCCCCCN=C(N)NC(N)=NCc1ccc(Cl)c(Cl)c1
- Potency [1]: inactive
- Potency [2]: inactive

Structure (SMILES): CCCN1C[C@H](C)[C@@H](O)[C@](C)(O)[C@@H](CC)OC(=O)[C@H](C)[C@@H](O[C@H]2C[C@@](C)(OC)[C@@H](O)[C@H](C)O2)C(C)[C@@H](O[C@@H]2O[C@H](C)C[C@H](N(C)C)[C@H]2O)[C@](C)(O)C[C@H]1C (some centres undefined)
- Potency [1]: inactive
- Potency [2]: inactive

Structure (SMILES): CCC[C@@H]1C[C@@H](C(=O)N[C@@H](C2O[C@H](SC)[C@H](O)[C@@H](O)[C@H]2O)[C@H](C)Cl)N(C)C1 (some centres undefined)
- Potency [1]: inactive
- Potency [2]: inactive

Structure (SMILES): CCCC1CC(C(=O)NC(C(C)Cl)C2OC(SC)C(OP(=O)(O)O)C(O)C2O)N(C)C1 (centres undefined)
- Potency [1]: inactive
- Potency [2]: inactive

Structure (SMILES): CC(OC(=O)NCC1(CC(=O)O)CCCCC1)OC(=O)C(C)C (centres undefined)
- Potency [1]: inactive
- Potency [2]: inactive

Structure (SMILES): CCC(c1ccccc1)c1c(O)c2ccccc2oc1=O (centres undefined)
- Potency [1]: inactive
- Potency [2]: inactive

Structure (SMILES): CCC(=O)O[C@]1(C(=O)COC(C)=O)CC[C@H]2[C@@H]3CCC4=CC(=O)CC[C@]4(C)[C@H]3[C@@H](O)C[C@@]21C
- Potency [1]: inactive
- Potency [2]: inactive

Structure (SMILES): CC(=O)O[C@]1(C(C)=O)CC[C@H]2[C@@H]3C=C(C)C4=CC(=O)CC[C@@H]4[C@H]3CC[C@@]21C
- Potency [1]: inactive
- Potency [2]: inactive

Structure (SMILES): CC[C@@H]1CCN[C@H](C(=O)N[C@@H]([C@H]2O[C@H](SC)[C@H](O)[C@@H](O)[C@H]2O)[C@H](C)Cl)C1
- Potency [1]: inactive
- Potency [2]: inactive

Structure (SMILES): [2H]C([2H])([2H])C(O)(CCO[C@@H](C)[C@H]1CC[C@H]2/C(=C/C=C3\C[C@@H](O)C[C@H](O)C3=C)CCC[C@]12C)C([2H])([2H])[2H]
- Potency [1]: inactive
- Potency [2]: inactive

Structure (SMILES): O=C(O[C@H]1C[N+]2(CCCOc3ccccc3)CCC1CC2)C(O)(c1cccs1)c1cccs1
- Potency [1]: inactive
- Potency [2]: inactive

Structure (SMILES): CCCC(=O)Nc1ncnc2c1ncn2C1O[C@@H]2COP(=O)(O)O[C@H]2[C@H]1OC(=O)CCC (some centres undefined)
- Potency [1]: inactive
- Potency [2]: inactive
